High-throughput results as filed in PubChem BioAssay.
ALOX12 inh – blocks human arachidonate 12S-lipoxygenase; P18054; purified 12hLO, xylenol orange hydroperoxide absorbance; Potency, µM (highest dose often 108 µM), for the others: at the top dose activity change, negative = inhibition, most hits filed as inhibitors; 1.1% of 580,000 active; note: % is set by controls: 0 for no effect and ±100 for the full control effect
Target sequence (P18054 whole entry, looked up): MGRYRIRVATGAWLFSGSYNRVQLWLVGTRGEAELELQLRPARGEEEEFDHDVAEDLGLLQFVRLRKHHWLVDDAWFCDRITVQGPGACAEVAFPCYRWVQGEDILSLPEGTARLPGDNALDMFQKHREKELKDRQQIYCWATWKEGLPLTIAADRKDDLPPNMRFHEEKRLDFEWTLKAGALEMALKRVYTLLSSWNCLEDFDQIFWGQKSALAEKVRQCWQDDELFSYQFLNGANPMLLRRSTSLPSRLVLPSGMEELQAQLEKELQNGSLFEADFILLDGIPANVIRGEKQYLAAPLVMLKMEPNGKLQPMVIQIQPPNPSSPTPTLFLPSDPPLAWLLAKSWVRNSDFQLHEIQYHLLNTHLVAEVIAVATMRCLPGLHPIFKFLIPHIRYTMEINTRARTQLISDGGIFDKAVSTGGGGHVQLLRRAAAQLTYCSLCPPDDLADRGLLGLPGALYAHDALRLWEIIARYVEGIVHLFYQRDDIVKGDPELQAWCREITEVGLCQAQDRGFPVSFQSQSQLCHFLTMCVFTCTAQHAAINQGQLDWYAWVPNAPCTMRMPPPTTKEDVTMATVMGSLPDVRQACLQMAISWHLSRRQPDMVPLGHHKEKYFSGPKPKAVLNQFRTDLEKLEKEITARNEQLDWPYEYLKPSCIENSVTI
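Hydroperoxide product was detected by ferrous iron/xylenol orange as the 573 to 405 nm absorbance ratio. Arachidonic acid at 40 uM (final) was turned over for 30 min at room temperature by 150 nM human 12hLO, pH 7.0 Hepes buffer, after 15 min compound preincubation.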
ATXN2 expr inh – ATXN2 expression inhibition; HEK-293 ATXN2-luciferase reporter, luminescence, 24 h; Potency, µM (highest dose often 57 µM), for the others: at the highest dose activity change, negative = inhibition, actives largely listed as inhibitors; 0.72% of 360,000 active; AID 1745845; note: % is set by controls: 0 for no effect and ±100 for the full control effect; nearly all actives have a fitted effect of over 55% in size
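ATXN2-luciferase reporter cells (luciferase flanked by upstream and downstream ATXN2 gene portions) were treated 24 h at 37 °C with compounds at up to 57 uM. SteadyGlo luminescence gave expression; GF-AFC fluorescence gave viability.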
TGFb SMAD3 inh – inhibitors of TGF-b signaling; HepG2 CAGA-GFP TGF-b/SMAD3 reporter, GFP fluorescence, 18 h; TGF-beta stimulated, 500 pg/mL final; Potency, µM (series often up to 46.1 µM), for inactives: at the highest dose activity, negative = inhibition, hits mostly inhibitors; 1.2% of 410,000 active; note: % is set by controls: 0 for no effect and ±100 for the full control effect; nearly all actives have a fitted effect of over 65% in size
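Cell-based qHTS in HEPG2 carrying a CAGA-GFP Smad reporter; compounds added before 500 pg/mL final TGF-beta, 18 h incubation at 37 degrees C, GFP fluorescence quantified per cell by imaging cytometry.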
HepG2 viability – kills HepG2 cells in TGF-b inhibitor counter-screen; AID 588856; 0.76% of 410,000 active; HepG2 CAGA-GFP viability, ATP luminescence, 18 h; Potency, µM (top dose mostly 46.1 µM), inactives show at the highest dose activity change, negative = cytotoxicity, usual class: cytotoxic
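CellTiter-Glo luminescence gave cytotoxicity after 18 hours at 37 degrees C. The cells were HepG2 CAGA-GFP in 1% FBS DMEM, stimulated with 500 pg/mL TGF-beta after compound addition. %Activity was normalised to no-cell wells (complete cell-killing) and DMSO (no toxicity), and curves were fitted and classified.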
S2 tox – viability counter-screen for ATXN expression inhibitors; Potency, µM (series often up to 56.7 µM), usual class: cytotoxic; S2 cells (HEK-293 line with an ATXN2-luciferase reporter) viability, CellTiter-Fluor protease fluorescence, 24 h; 0.49% of 400,000 active; note: nearly all actives have a fitted effect of over 40% in size
The depositor's hits bear a star; i = inactive; ? = inconclusive; · = no result given; ! = not confirmed by another sample; [ ] = another dose, or the depositor's remark. Only some compounds are listed: those with a hit (about 2.7% of all), similar ones and a draw of the others. Calls come from the whole dose curve; as a rule, active = well fitted curve in the direction sought with a large enough effect; inconclusive = small, poorly fitted or top-dose-only effect, or another doubt; inactive = no such curve, though single readings can be large; an effect the other way counts as inactive or inconclusive. Potency is the fitted concentration of half-maximal effect.

SMILES	ALOX12 inh	ATXN2 expr inh	TGFb SMAD3 inh	HepG2 viability	S2 tox
NC(=O)NC(=O)CSCc1ccccc1	-8%	·	·	·	·
O=C(Cn1nnc(-c2ccc(F)cc2)n1)c1ccccc1	28%	·	·	·	·
CS/C(=N\S(=O)(=O)c1cccs1)Nc1cccc(Cl)c1C	-9%	1%	-27%	-22%	i
Cc1ccc(-n2c(SCc3ccccc3F)nc3[nH]ncc3c2=O)cc1C	?	?	?	-113%	?
CN1CCN(Cc2cc(Cl)c3cccnc3c2OC(=O)c2cccs2)CC1	7%	?	-79%	-73%	?
CC1(C)OC2=C(C(=O)c3ccccc3C2=O)[C@H](NCc2ccccc2)[C@H]1O	-31%[57.4 µM]	3.4µM*	·	·	·
CCCC(=O)N1c2ccccc2C(=C2SC(C(=O)OC)=C(C(=O)OC)S2)C(=S)C1(C)C	22µM*	-14%	-4%	6%	?
COc1ccc(C2=CC(c3c(F)cccc3Cl)n3nnnc3N2)cc1 (centres undefined)	40µM*	·	·	·	·
CN1CCN(c2oc(COc3ccccc3F)nc2C#N)CC1	38%	·	·	·	·
O=C(Nc1cc(Cl)ccc1Cl)C1CC2CC3CCC1C3C2 (centres undefined)	33%	·	·	·	·
CCOC(=O)c1[nH]c2ccc(OC)cc2c1NC(=S)N1CCN(c2cccc(C)c2C)CC1	?	-31%	18µM*	10µM*	i
Cc1ccnc(Nc2nc(-c3ccc(O)cc3O)cs2)c1	9%	-34%	11µM*	11µM*	?
COCCCNC(=S)N/N=C/c1ccc(OC)c(Br)c1	25µM*	0%	12%	4%	i
Cc1ccc(S(=O)(=O)N2CC3(O)CN(C(=O)OC(C)C)N(C(=O)OC(C)C)CC3(OC(=O)NCc3ccccc3F)C2)cc1 (centres undefined)	?	0%	?	-31%	22µM*
COc1ccc2c(C(=O)NCc3ccc4c(c3)OCO4)c(-c3ccc(S(C)(=O)=O)cc3)sc2c1	-24%	?	-5%	-3%	35µM*
CCOC(=O)c1ccc2c(c1)n(CC)c(/C=C/Nc1ccccc1)[n+]2CC	?	?	9%	-28%	11µM*
CC(C)n1nc(-c2cc3cc(O)ccc3[nH]2)c2c(N)ncnc21	-8%[22.9 µM]	5µM*	·	·	?
Cn1cc(CN(C(=O)Nc2ccc(Cl)c(Cl)c2)C2CCCCC2)c2ccccc21	-15%	14%	-5%	-5%	i
COc1cc2c3nnc(-c4ccc(F)cc4)c-3cn(Cc3cccc(F)c3)c2cc1OC	·	-14%	40%	-13%	·
CCOC(=O)N1CCN(C(C(=O)O)c2c[nH]c3cc(Cl)ccc23)CC1 (centres undefined)	-27%	·	·	·	·
COc1cccc(N/C(SCc2cccc([N+](=O)[O-])c2)=C(/C#N)C(N)=O)c1	-5%	-23%	?	14µM*	i
CCOC(=O)C1=C(C)OC(=Cc2ccccc2)C1=O	-24%	·	-5%	0%	i
Clc1ccc(CNC[C@H]2Cn3c(-c4ccccc4)cnc3CO2)cc1	25µM*	·	·	·	·
CCCc1ccc(C2C3=C(CC(C)(C)CC3=O)NC3=C2C(=O)c2ccccc23)cc1 (centres undefined)	25µM*!	?	?	-3%	·
COCCCNC(=O)CC1CCCC1	1%	·	·	·	·
COc1ccc(Nc2c(-c3cccc(O)c3)nc3cnccn23)cc1	-13%	6%	6.3µM*	-10%	i
COc1ccc2c(COC(=O)CNC(=O)c3ccc(C)c(C)c3)cc(=O)oc2c1	-19%	·	·	·	·
COc1cc(/C=N/O)ccc1OC(C)C	12%	·	·	·	·
COc1ccc(C(=O)N2CCC(c3nn(-c4ccc(Cl)cc4)c(=O)[nH]3)CC2)cc1	35µM*	·	·	·	·
